LASV entry inh: inhibitors of Lassa virus binding or cell entry. 300,000 compounds, 1.2% hits. Lassa virus pseudotype entry inhibition, cell reporter. Potency, µM (highest dose often 37.9 µM), for the others: at the top dose activity change, negative = inhibition, most hits filed as inhibitors; calls by dose curve; tested in HEK293 cells; also: potency is read from the fitted curve at half-maximal effect; % is scaled to controls: 0 for no effect and ±100 for the full control effect; nearly all actives have a fitted effect of over 50% in size
Shiga inhibitor: Shiga toxin inhibition. AID 2315. Vero cells, Shiga toxin protein synthesis inhibition reporter. inhibition, % at 38.7 µM. 290,000 compounds, 9.2% hits; in the data active = inhibition mostly above about 28%, no sharp cut-off; inactive = mostly below about 43%; also: 0% is about no effect
FMDV inh: blocks foot and mouth disease virus; FMDV antiviral cell-based qHTS; Potency, µM (top dose mostly 57.9 µM), without a hit: at the highest dose activity change, negative = inhibition, usual class: inhibitors; 410,000 compounds, 1.2% hits; calls by dose curve; tested in HEK293T cells; also: read-out not given here; potency is read from the fitted curve at half-maximal effect; % is scaled to controls: 0 for no effect and ±100 for the full control effect; nearly all actives have a fitted effect of over 45% in size
Marburg entry inh: Marburg virus entry inhibition; 300,000 compounds, 1.8% hits; Marburg virus pseudotyped entry inhibition, cell reporter; Potency, µM (titrated, usually from 37.8 µM), for the others: at the top dose activity change, negative = inhibition, usual class: inhibitors; calls by dose curve; tested in HEK293 cells; also: potency is read from the fitted curve at half-maximal effect; % is scaled to controls: 0 for no effect and ±100 for the full control effect
HCV inhibitor: HCV inhibition; 340,000 compounds, 3.4% hits; Potency, µM (series often up to 41.8 µM), without a hit: at the top dose activity change, negative = inhibition, hits mostly inhibitors; Huh7.5.1 HCVcc-Cre infection, luciferase reporter, 44 h; active = well fitted inhibition curve with a large enough effect; inconclusive = small, poorly fitted or top-dose-only effect, or another doubt; inactive = no such curve, though single readings can be large or run the other way; also: potency is read from the fitted curve at half-maximal effect; % is scaled to controls: 0 for no effect and ±100 for the full control effect
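Reporter virus HCVcc-Cre (~0.5 moi) infects cells exposed to compound; seeding density 1,000 cells/well with 4 h settling beforehand. Luminescence, 15 sec read, taken 44 h post-infection following a 15 min RT substrate incubation.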
CHX counter: affects cycloheximide protein synthesis inhibition readout, counter-screen; cell reporter, cycloheximide protein synthesis inhibition counterscreen; max response, %; 300,000 compounds, 12% hits; AID 2314; in the data active = max response mostly above about 13%, no sharp cut-off; inactive = mostly below about 14%; also: read at 38.3 µM for the half of the compounds with a filed dose; 0% is about no effect
Starred values were filed as active, the others as inactive; ? = inconclusive; . = no result shown; [ ] = another dose, or the depositor's remark. In the library only some 13% were active in any assay of this set; here they are far more common.

SMILES | LASV entry inh | Shiga inhibitor | FMDV inh | Marburg entry inh | HCV inhibitor | CHX counter
O=C(Nc1ccc2ncccc2c1)c1ccccc1Cl | . | 7 | -6% | . | 27% | -2
O=C(/C=C/c1ccccc1Cl)c1ccc[nH]1 | 0% | 52* | 38% | ? | ? | 36*
Cc1nc(-c2ccc(S(=O)(=O)N3CCOCC3)cc2)cs1 | ? | -2 | -6% | 5%[46.1 µM] | 8% | -1
CCN1C(=O)/C(=C\c2nc3ccccc3c(=O)n2-c2ccccc2)c2ccccc21 | ? | -11 | 14µM* | ? | 6% | -3
COc1ccc(C(=O)N2CC3(CC(c4cccc(NC(=O)CC(c5ccccc5)c5ccccc5)c4)=NO3)C[C@H]2C(N)=O)cc1 (some centres undefined) | . | -9 | -17% | . | -19% | -3
C=CCNc1nc(-c2ccc([N+](=O)[O-])cc2)cs1 | -1% | 63* | -3% | ? | ? | 56*
Cn1c2ccccc2c2c(C(=O)N3CCN(c4cccc(Cl)c4)CC3)cn(C3CCCCC3)c(=O)c21 | ? | . | -22% | 7.1µM* | . | .
C=C1CC2(CC(c3ccccc3)OC(c3ccccc3)C2)OC1=O (centres undefined) | ? | . | 22µM* | ? | ? | .
O=C(NCC1CCCCC1)c1ccc(=O)[nH]c1 | 1%[46.1 µM] | 15 | -1% | 15%[46.1 µM] | 25% | -2
CCCCOc1cccc(C(=O)Nc2ccc(NC(=O)c3ccco3)cc2)c1 | . | -18 | -8% | 3%[46.1 µM] | 5% | -2
C=CCOc1c(Br)cc(CNc2ccc(NC(=O)CCC)cc2)cc1OCC | -28% | 12 | ? | ? | ? | 3
Cc1[nH]cnc1C(=O)N/N=C/c1ccc([N+](=O)[O-])s1 | -10%[46.1 µM] | 55* | -1% | ? | ? | 24*
S=C(Nc1ccccc1)N1CCOCC1 | 1% | -13 | 2% | ? | 4% | -2
CC(=O)Nc1ccc(OS(=O)(=O)O)cc1 | . | -5 | . | . | . | -5
COc1ccc(N(CCCN2C(=O)c3cccc4cccc(c34)C2=O)C(=O)c2cccc(OC)c2)cc1 | ? | -8 | -7% | ? | 11µM* | -8
Cc1cc(NC(=O)c2ccc3c(c2)OCCO3)no1 | ? | 2 | -67% | ? | -13% | 15
CC(C)NC(=O)NC(=O)COC(=O)c1ccc(S(=O)(=O)Nc2ccccc2)cc1 | . | 13 | 37% | . | 8% | -2
Cc1onc(-c2ccccc2)c1C(=O)N(Cc1ccccn1)Cc1ccccn1 | 8%[46.1 µM] | -7 | -16% | -27%[46.1 µM] | 2% | -2
Nc1ccc(C(=O)Nc2ccco2)cc1 | 51% | 33* | 37% | -4%[46.1 µM] | 7% | 23
CCOC(=O)C1C(=O)CC(C)(O)C(C(=O)OCC)C1c1cc(Br)ccc1OC (centres undefined) | -24% | -8 | -14% | ? | 9% | -3
CC1CCC(C(C)C)C(OC(=O)COC(=O)c2cc(O)ccc2N)C1 (centres undefined) | ? | 57* | ? | ? | ? | 24*
Cc1csc(SCC(=O)c2c(N)n(CC(C)C)c(=O)n(C)c2=O)n1 | -16% | -8 | ? | -14% | 16µM* | -4
COc1cc(F)ccc1S(=O)(=O)NCc1cccnc1 | . | . | 35% | . | -13% | 5
CC1CN(S(=O)(=O)c2cccs2)CC(C)O1 (centres undefined) | -1% | -14 | . | 13% | 16% | -1
CN(C)/C=C/C(=O)c1cnc(-c2cccc(Cl)c2)s1 | . | 67* | 54% | . | -8% | 25*
SMILES | LASV entry inh | Shiga inhibitor | FMDV inh | Marburg entry inh | HCV inhibitor | CHX counter
c1ccc(-c2cc3ncccc3cn2)cc1 | . | . | 46% | . | -10% | .
CC1CCC/C(=N\NC(=S)NCc2ccccc2)C1 (centres undefined) | ? | 4 | 28% | 18% | 17% | -2
CCCC(=O)Nc1ccc(S(=O)(=O)N2CCc3ccccc32)cc1 | . | . | -12% | . | . | .
COc1ccc2c(c1)c(CC(=O)NCc1cc([N+](=O)[O-])ccc1O)c(C)n2C(=O)c1ccc(Cl)cc1 | 8% | -18 | 40µM* | -10% | ? | -2
Cc1ccc(-c2cc(C(=O)NCc3cccs3)no2)cc1 | 4% | 23 | 90% | 13% | 10% | 9.1*
CN(C)S(=O)(=O)N1CCC(Oc2ccc(C(=O)NC3CCOC(C)(C)C3)cc2)CC1 (centres undefined) | . | -3 | -11% | . | 1% | -7
O=C(C1CCCCN1S(=O)(=O)c1ccccc1)N1CCN(C(c2ccccc2)c2ccccc2)CC1 (centres undefined) | -38% | 13 | -19% | ? | 13µM* | 3
CC1CN(C(=O)c2cc3cc(Cl)ccc3[nH]2)CC(C)O1 (centres undefined) | . | -6 | 37% | . | -1% | 10
O=C1C=C(c2c(O)ccc3ccccc23)c2ccccc2C1=O | 6.3µM* | . | 22µM* | ? | ? | .
Cc1nn(C)c(C)c1C1C(C#N)=C(N)OC2=C1C(=O)CC(C)(C)C2 (centres undefined) | 11% | 10 | 0% | ? | 36% | 2
COc1ccc(OCCN2C(=O)c3ccccc3C2=O)cc1 | 29% | 90* | 53% | 2%[46.1 µM] | -3% | 29*
CCOc1ccc(N)cc1OC | 22% | -5 | -9% | 0%[46.1 µM] | -21% | 14
CC1(C)Oc2ccc3ccc(=O)oc3c2[C@@H](O)[C@H]1O | . | . | -15% | . | 3.2µM* | .
COC(=O)c1cnn2c3c(c(C)nc12)CCCC3 | 9% | 73* | 46% | ? | 0% | 59*
COc1ccc(CNC(=O)C(C)OC(=O)CN2C(=O)COc3ccccc32)cc1 (centres undefined) | -6% | -3 | -13% | 1%[46.1 µM] | 6% | -6
Cn1nc(C(C)(C)C)cc1C(=O)NNC(=O)c1ccc(C(F)(F)F)cc1 | . | 26 | ? | . | ? | 1
O=C(O)COc1ccc2nsnc2c1Cl | 9% | -12 | -9% | 2% | 29% | -3
O=C(COc1ccc(Cl)cc1Cl)N1CCCCCC1 | 18% | 22 | -2% | 16% | -7% | 28
O=C(/C=C/c1cc(Br)ccc1F)Nc1cccnc1 | 6%[46.1 µM] | 39* | 12% | ? | -15% | 26*
CCOC(=O)c1c(-c2ccc(C)o2)csc1NC(=O)CSc1nncs1 | ? | -13 | . | -24% | ? | 2
Cc1ccc(S(=O)(=O)c2nc(C)c3c(n2)CCC3)cc1 | 1% | 16 | 15% | 1% | 12% | -2
O=C(CN1CCOCC1)N/N=C/c1c(O)ccc2ccccc12 | 11µM* | . | -5% | ? | ? | -2
C[C@H]1CN([C@@H](C)CO)C(=O)CCCn2cc(nn2)CO[C@@H]1CN(C)C(=O)CCC(F)(F)F | . | . | -4% | . | . | .
COc1ccccc1OCCn1nnc2ccccc21 | ? | 104* | 53% | 14% | 17% | 34*
Fc1ccc(-c2nnc(-c3ccc(F)cc3)o2)cc1 | . | 26 | 0% | . | 6% | 28*
CC(C)Cn1c(O)c(/C=C2\C=NN=C2c2ccccc2)sc1=S | 13µM* | -8 | 0% | ? | ? | -4
COc1ccc2nc(C)cc(Nc3ccc(N4CCN(C)CC4)cc3)c2c1 | . | 14 | -10% | . | 10µM* | -3
COc1cc(C)ccc1OCCON1C(=O)CCC1=O | -6%[46.1 µM] | 55 | 2% | 19%[46.1 µM] | 17% | 32*
